Source: paper PMC7862700, “An all-to-all approach to the identification of sequence-specific readers for epigenetic DNA modifications on cytosine”

Key:
Assay in all cases: DAPPL (digital affinity profiling via proximity ligation, sequencing); 10 mM Tris-HCl pH 7.5, 50 mM NaCl, 1 mM DTT, 4% glycerol, room temperature, 30 min; GST-TFs on glutathione beads, 16-mer random dsDNA library, 0.1% formaldehyde crosslink after washing; high values mean tight binding
FEV = target: T1, FEV (Homo sapiens, UniProt Q99581 1-238); settings: protein: recombinant; tags: N-terminal GST; dsDNA, one strand shown
T1 sequence: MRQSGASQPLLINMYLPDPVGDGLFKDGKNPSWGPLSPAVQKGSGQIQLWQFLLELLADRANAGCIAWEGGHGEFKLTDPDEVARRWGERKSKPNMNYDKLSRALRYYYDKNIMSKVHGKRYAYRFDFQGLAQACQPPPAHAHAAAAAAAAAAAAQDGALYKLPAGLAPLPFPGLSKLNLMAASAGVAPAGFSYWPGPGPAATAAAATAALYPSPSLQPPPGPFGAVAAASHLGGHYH
Method in brief: (§1)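 In yeast, human transcription factors were expressed with a GST fusion, then pulled down on glutathione beads and given DNA barcodes. Pooled with a tag-only sample, they were exposed to 200 nmole of a 16-mer random double-stranded DNA library (Tris/NaCl/DTT/glycerol buffer, room temperature, 30 min), washed, crosslinked with 0.1% formaldehyde, proximity-ligated using BsaI/T4 ligase for 1 h at 37 °C, PCR-amplified and read on an Illumina NextSeq500. Each hexamer's frequency of reads for a factor, divided by the matching frequency for the tag-only sample, gives the binding signal.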

ETV5 = ETV5 (Homo sapiens, UniProt P41161 1-510); settings: protein: recombinant; tags: N-terminal GST; dsDNA, one strand shown
Chain of ETV5 (P41161 whole entry): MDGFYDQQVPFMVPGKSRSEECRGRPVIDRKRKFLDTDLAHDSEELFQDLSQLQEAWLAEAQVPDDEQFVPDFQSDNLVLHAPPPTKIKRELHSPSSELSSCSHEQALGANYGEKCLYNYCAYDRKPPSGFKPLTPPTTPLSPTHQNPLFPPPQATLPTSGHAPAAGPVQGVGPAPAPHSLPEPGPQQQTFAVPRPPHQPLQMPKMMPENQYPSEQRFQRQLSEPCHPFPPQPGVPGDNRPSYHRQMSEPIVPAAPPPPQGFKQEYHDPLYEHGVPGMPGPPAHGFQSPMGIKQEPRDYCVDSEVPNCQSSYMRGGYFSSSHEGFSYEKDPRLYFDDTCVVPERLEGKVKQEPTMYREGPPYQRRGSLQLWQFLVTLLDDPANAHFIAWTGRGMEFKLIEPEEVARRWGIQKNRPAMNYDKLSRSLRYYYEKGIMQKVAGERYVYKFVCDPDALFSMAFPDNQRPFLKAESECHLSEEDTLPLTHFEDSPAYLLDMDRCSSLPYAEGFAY
Method in brief: as §1

HSF1 = HSF1 (Homo sapiens, UniProt Q00613 1-529); settings: protein: recombinant; tags: N-terminal GST; chain copies: 3; dsDNA, one strand shown
Chain of HSF1 (Q00613 whole entry): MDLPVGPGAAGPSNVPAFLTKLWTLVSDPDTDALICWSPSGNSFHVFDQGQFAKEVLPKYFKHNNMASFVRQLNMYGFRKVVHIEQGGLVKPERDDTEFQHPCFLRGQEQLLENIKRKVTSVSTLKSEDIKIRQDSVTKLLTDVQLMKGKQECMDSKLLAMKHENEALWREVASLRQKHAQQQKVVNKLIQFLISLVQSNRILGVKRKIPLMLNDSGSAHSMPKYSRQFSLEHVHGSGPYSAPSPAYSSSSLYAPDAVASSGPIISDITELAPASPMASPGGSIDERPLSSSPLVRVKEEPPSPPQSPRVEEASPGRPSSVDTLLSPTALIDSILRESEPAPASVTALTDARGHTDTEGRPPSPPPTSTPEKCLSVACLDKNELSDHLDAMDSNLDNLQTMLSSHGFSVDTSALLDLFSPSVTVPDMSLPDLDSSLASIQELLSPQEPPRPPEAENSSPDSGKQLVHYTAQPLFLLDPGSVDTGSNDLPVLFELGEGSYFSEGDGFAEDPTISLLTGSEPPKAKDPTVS
Method in brief: as §1

SPIC = target: T2, SPIC (Homo sapiens, UniProt Q8N5J4 1-248); settings: protein: recombinant; tags: N-terminal GST; dsDNA, one strand shown
T2 sequence: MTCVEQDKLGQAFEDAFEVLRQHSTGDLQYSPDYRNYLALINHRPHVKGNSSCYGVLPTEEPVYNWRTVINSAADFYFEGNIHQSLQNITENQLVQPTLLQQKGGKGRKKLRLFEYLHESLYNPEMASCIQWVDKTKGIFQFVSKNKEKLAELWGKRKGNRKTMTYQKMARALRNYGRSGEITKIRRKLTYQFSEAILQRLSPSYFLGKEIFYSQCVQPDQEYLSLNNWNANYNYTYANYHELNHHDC
Method in brief: as §1

ELF4 = ELF4 (Homo sapiens, UniProt Q99607 1-663); settings: protein: recombinant; tags: N-terminal GST; dsDNA, one strand shown
Chain of ELF4 (Q99607 whole entry): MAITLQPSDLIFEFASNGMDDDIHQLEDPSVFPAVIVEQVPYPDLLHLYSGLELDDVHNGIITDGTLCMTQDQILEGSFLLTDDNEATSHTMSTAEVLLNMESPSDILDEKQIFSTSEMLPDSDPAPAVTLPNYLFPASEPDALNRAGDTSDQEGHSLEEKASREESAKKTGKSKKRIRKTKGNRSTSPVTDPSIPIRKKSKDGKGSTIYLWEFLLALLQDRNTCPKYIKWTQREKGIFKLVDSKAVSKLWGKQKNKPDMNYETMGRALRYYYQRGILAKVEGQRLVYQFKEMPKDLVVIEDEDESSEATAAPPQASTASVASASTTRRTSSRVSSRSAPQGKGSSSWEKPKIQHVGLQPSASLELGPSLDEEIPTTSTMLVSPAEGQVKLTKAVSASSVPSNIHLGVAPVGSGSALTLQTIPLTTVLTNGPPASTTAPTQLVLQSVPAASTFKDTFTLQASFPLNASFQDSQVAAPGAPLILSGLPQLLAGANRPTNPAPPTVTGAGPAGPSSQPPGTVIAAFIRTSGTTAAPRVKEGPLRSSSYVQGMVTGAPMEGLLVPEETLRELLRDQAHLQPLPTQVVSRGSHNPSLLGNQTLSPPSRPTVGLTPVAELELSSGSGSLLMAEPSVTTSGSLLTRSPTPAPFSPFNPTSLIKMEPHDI
Method in brief: as §1

ELK4 = target: T3, ELK4 (Homo sapiens, UniProt P28324-2 1-405); settings: protein: recombinant; tags: N-terminal GST; dsDNA, one strand shown
T3 sequence: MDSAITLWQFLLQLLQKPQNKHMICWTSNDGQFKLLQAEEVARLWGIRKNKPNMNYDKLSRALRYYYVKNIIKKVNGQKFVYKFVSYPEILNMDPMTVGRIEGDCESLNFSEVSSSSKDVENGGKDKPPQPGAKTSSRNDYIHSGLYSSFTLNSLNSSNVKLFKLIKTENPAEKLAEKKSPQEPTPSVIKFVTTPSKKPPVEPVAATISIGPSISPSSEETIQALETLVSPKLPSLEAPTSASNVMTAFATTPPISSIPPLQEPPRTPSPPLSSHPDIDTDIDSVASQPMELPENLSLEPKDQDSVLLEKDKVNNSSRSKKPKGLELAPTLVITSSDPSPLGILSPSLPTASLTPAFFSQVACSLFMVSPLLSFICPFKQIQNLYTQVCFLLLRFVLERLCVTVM
Method in brief: as §1

ETV2 = target: T4, ETV2 (Homo sapiens, UniProt O00321 1-342); settings: protein: recombinant; tags: N-terminal GST; dsDNA, one strand shown
T4 sequence: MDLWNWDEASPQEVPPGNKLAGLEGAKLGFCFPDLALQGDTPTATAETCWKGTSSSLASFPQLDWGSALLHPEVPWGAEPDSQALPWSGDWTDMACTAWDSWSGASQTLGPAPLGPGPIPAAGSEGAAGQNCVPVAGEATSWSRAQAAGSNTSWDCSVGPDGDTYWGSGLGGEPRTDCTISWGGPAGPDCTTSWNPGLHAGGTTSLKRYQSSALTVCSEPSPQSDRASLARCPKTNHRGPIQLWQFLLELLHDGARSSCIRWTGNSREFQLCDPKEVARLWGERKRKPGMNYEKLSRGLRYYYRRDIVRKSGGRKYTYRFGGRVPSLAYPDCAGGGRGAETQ
Method in brief: as §1

CRX = CRX (Homo sapiens, UniProt O43186 1-299); settings: protein: recombinant; tags: N-terminal GST; dsDNA, one strand shown
Chain of CRX (O43186 whole entry): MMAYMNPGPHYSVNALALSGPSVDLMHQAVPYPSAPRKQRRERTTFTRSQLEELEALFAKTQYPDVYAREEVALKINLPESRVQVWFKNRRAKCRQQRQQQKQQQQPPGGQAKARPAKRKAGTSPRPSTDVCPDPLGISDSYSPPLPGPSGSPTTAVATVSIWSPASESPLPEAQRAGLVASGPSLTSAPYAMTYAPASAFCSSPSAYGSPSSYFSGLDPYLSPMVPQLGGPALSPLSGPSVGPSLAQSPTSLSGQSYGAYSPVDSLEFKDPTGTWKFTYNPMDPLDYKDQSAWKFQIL
Method in brief: as §1

ETV1 = ETV1 (Homo sapiens, UniProt P50549 1-477); settings: protein: recombinant; tags: N-terminal GST; dsDNA, one strand shown
Chain of ETV1 (P50549 whole entry): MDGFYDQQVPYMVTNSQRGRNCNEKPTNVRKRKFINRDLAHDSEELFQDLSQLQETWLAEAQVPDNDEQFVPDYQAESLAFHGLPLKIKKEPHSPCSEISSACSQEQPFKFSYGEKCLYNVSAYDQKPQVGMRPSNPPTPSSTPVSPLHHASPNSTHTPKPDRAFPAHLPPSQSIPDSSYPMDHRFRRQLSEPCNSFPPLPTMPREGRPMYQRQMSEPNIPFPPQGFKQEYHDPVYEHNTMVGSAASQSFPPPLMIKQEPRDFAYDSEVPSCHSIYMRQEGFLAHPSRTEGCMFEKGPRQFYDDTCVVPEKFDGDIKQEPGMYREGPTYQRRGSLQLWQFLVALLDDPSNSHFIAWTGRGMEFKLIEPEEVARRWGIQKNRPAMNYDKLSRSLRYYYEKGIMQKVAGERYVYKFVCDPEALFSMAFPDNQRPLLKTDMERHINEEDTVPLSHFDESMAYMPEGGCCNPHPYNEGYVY
Method in brief: as §1

Sequence | binding signal (FEV) | binding signal (ETV5) | binding signal (HSF1) | binding signal (SPIC) | binding signal (ELF4) | binding signal (ELK4) | binding signal (ETV2) | binding signal (CRX) | binding signal (ETV1)
TCGCAA | 1.11 fold enrichment (6-mer frequency, TF over GST control) | 1.06 fold enrichment (6-mer frequency, TF over GST control) | 1.22 fold enrichment (6-mer frequency, TF over GST control) | 1.32 fold enrichment (6-mer frequency, TF over GST control) | 1.15 fold enrichment (6-mer frequency, TF over GST control) | 1.03 fold enrichment (6-mer frequency, TF over GST control) | 1.18 fold enrichment (6-mer frequency, TF over GST control) | 1.05 fold enrichment (6-mer frequency, TF over GST control) | 1.1 fold enrichment (6-mer frequency, TF over GST control)
CGAAAT | 1 fold enrichment (6-mer frequency, TF over GST control) | 1 fold enrichment (6-mer frequency, TF over GST control) | 1.4 fold enrichment (6-mer frequency, TF over GST control) | 1.01 fold enrichment (6-mer frequency, TF over GST control) | 1.01 fold enrichment (6-mer frequency, TF over GST control) | 1.18 fold enrichment (6-mer frequency, TF over GST control) | 1.06 fold enrichment (6-mer frequency, TF over GST control) | 1.07 fold enrichment (6-mer frequency, TF over GST control) | 1.02 fold enrichment (6-mer frequency, TF over GST control)
CGATAA | 1.02 fold enrichment (6-mer frequency, TF over GST control) | 1.04 fold enrichment (6-mer frequency, TF over GST control) | 1.51 fold enrichment (6-mer frequency, TF over GST control) | 1.12 fold enrichment (6-mer frequency, TF over GST control) | 1.16 fold enrichment (6-mer frequency, TF over GST control) | 1.1 fold enrichment (6-mer frequency, TF over GST control) | 1.19 fold enrichment (6-mer frequency, TF over GST control) | 1.75 fold enrichment (6-mer frequency, TF over GST control) | 1.09 fold enrichment (6-mer frequency, TF over GST control)
CAGATG |  | 1.01 fold enrichment (6-mer frequency, TF over GST control) | 1.01 fold enrichment (6-mer frequency, TF over GST control) | 1.12 fold enrichment (6-mer frequency, TF over GST control) | 1.02 fold enrichment (6-mer frequency, TF over GST control) | 1.06 fold enrichment (6-mer frequency, TF over GST control) | 1.01 fold enrichment (6-mer frequency, TF over GST control) |  | 1.01 fold enrichment (6-mer frequency, TF over GST control)
ACTCGA | 1.29 fold enrichment (6-mer frequency, TF over GST control) | 1.27 fold enrichment (6-mer frequency, TF over GST control) | 1.99 fold enrichment (6-mer frequency, TF over GST control) | 1.51 fold enrichment (6-mer frequency, TF over GST control) | 1.31 fold enrichment (6-mer frequency, TF over GST control) | 1.35 fold enrichment (6-mer frequency, TF over GST control) | 1.46 fold enrichment (6-mer frequency, TF over GST control) | 1.37 fold enrichment (6-mer frequency, TF over GST control) | 1.33 fold enrichment (6-mer frequency, TF over GST control)
TTGGCT | 1.17 fold enrichment (6-mer frequency, TF over GST control) | 1.05 fold enrichment (6-mer frequency, TF over GST control) | 1.03 fold enrichment (6-mer frequency, TF over GST control) | 1.02 fold enrichment (6-mer frequency, TF over GST control) | 1.08 fold enrichment (6-mer frequency, TF over GST control) | 1.21 fold enrichment (6-mer frequency, TF over GST control) | 1.07 fold enrichment (6-mer frequency, TF over GST control) | 1.33 fold enrichment (6-mer frequency, TF over GST control) | 1.02 fold enrichment (6-mer frequency, TF over GST control)
TCTGTA | 1.24 fold enrichment (6-mer frequency, TF over GST control) | 1.19 fold enrichment (6-mer frequency, TF over GST control) | 1.31 fold enrichment (6-mer frequency, TF over GST control) | 1.39 fold enrichment (6-mer frequency, TF over GST control) | 1.18 fold enrichment (6-mer frequency, TF over GST control) | 1.3 fold enrichment (6-mer frequency, TF over GST control) | 1.28 fold enrichment (6-mer frequency, TF over GST control) | 1.34 fold enrichment (6-mer frequency, TF over GST control) | 1.28 fold enrichment (6-mer frequency, TF over GST control)
CTCAGA | 1.03 fold enrichment (6-mer frequency, TF over GST control) | 1.14 fold enrichment (6-mer frequency, TF over GST control) | 1.17 fold enrichment (6-mer frequency, TF over GST control) | 1.16 fold enrichment (6-mer frequency, TF over GST control) | 1.14 fold enrichment (6-mer frequency, TF over GST control) | 1.01 fold enrichment (6-mer frequency, TF over GST control) | 1.18 fold enrichment (6-mer frequency, TF over GST control) | 1.27 fold enrichment (6-mer frequency, TF over GST control) | 1.1 fold enrichment (6-mer frequency, TF over GST control)
GATTTG | 1.11 fold enrichment (6-mer frequency, TF over GST control) | 1.25 fold enrichment (6-mer frequency, TF over GST control) | 1.39 fold enrichment (6-mer frequency, TF over GST control) | 1.17 fold enrichment (6-mer frequency, TF over GST control) | 1.13 fold enrichment (6-mer frequency, TF over GST control) | 1.19 fold enrichment (6-mer frequency, TF over GST control) | 1.19 fold enrichment (6-mer frequency, TF over GST control) | 1.78 fold enrichment (6-mer frequency, TF over GST control) | 1.14 fold enrichment (6-mer frequency, TF over GST control)
GAATAC |  | 1.01 fold enrichment (6-mer frequency, TF over GST control) | 1.16 fold enrichment (6-mer frequency, TF over GST control) | 1.06 fold enrichment (6-mer frequency, TF over GST control) | 1.01 fold enrichment (6-mer frequency, TF over GST control) | 1.05 fold enrichment (6-mer frequency, TF over GST control) | 1.05 fold enrichment (6-mer frequency, TF over GST control) |  | 1.09 fold enrichment (6-mer frequency, TF over GST control)
CAGAAT | 1.05 fold enrichment (6-mer frequency, TF over GST control) | 1.01 fold enrichment (6-mer frequency, TF over GST control) | 2.05 fold enrichment (6-mer frequency, TF over GST control) | 1.01 fold enrichment (6-mer frequency, TF over GST control) | 1.13 fold enrichment (6-mer frequency, TF over GST control) | 1.05 fold enrichment (6-mer frequency, TF over GST control) | 1.13 fold enrichment (6-mer frequency, TF over GST control) | 1.34 fold enrichment (6-mer frequency, TF over GST control) | 1.04 fold enrichment (6-mer frequency, TF over GST control)
TTCGCG | 1.09 fold enrichment (6-mer frequency, TF over GST control) | 1.04 fold enrichment (6-mer frequency, TF over GST control) | 1.98 fold enrichment (6-mer frequency, TF over GST control) | 1.16 fold enrichment (6-mer frequency, TF over GST control) | 1.06 fold enrichment (6-mer frequency, TF over GST control) | 1.26 fold enrichment (6-mer frequency, TF over GST control) | 1.2 fold enrichment (6-mer frequency, TF over GST control) | 1.29 fold enrichment (6-mer frequency, TF over GST control) | 1.02 fold enrichment (6-mer frequency, TF over GST control)
ACTCCA | 1.21 fold enrichment (6-mer frequency, TF over GST control) | 1.24 fold enrichment (6-mer frequency, TF over GST control) | 1.14 fold enrichment (6-mer frequency, TF over GST control) | 1.18 fold enrichment (6-mer frequency, TF over GST control) | 1.23 fold enrichment (6-mer frequency, TF over GST control) | 1.05 fold enrichment (6-mer frequency, TF over GST control) | 1.15 fold enrichment (6-mer frequency, TF over GST control) | 1.06 fold enrichment (6-mer frequency, TF over GST control) | 1.22 fold enrichment (6-mer frequency, TF over GST control)
AGCCTA | 1.01 fold enrichment (6-mer frequency, TF over GST control) | 1.09 fold enrichment (6-mer frequency, TF over GST control) | 1.21 fold enrichment (6-mer frequency, TF over GST control) | 1.13 fold enrichment (6-mer frequency, TF over GST control) | 1.09 fold enrichment (6-mer frequency, TF over GST control) | 1.17 fold enrichment (6-mer frequency, TF over GST control) | 1.12 fold enrichment (6-mer frequency, TF over GST control) | 1.52 fold enrichment (6-mer frequency, TF over GST control) | 1.12 fold enrichment (6-mer frequency, TF over GST control)
TTACGA | 1.11 fold enrichment (6-mer frequency, TF over GST control) | 1.07 fold enrichment (6-mer frequency, TF over GST control) | 1.46 fold enrichment (6-mer frequency, TF over GST control) | 1.02 fold enrichment (6-mer frequency, TF over GST control) | 1.16 fold enrichment (6-mer frequency, TF over GST control) | 1.16 fold enrichment (6-mer frequency, TF over GST control) | 1.17 fold enrichment (6-mer frequency, TF over GST control) | 1.89 fold enrichment (6-mer frequency, TF over GST control) | 1.16 fold enrichment (6-mer frequency, TF over GST control)
